DAX1 inh: inhibitors of DAX1 repression of SF-1 activated StAR promoter; HEK293T StAR-luciferase reporter, SF-1/DAX-1 repression relief; inhibition, % at 6.8 µM; 370,000 tested, 1.1% active; AID 652010;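 active means inhibition above the mean over all tested compounds plus 3 SD, cut at about 3.6% in these data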;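 further: 0% = DAX-1 cells with DMSO and 100% = cells lacking DAX-1 with DMSO; higher inhibition means more luminescence from relief of DAX-1 repression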
ssDAF12 agonist: activators of S. stercoralis DAF-12 nuclear receptor; HEK293 ssDAF-12/GRIP1 lit1-tk-luc reporter, luminescence; % of 3 µM dafachronic acid response; activation, % at 6.8 µM; 370,000 tested, 1% active; AID 652126;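 active means activation above the mean over all tested compounds plus 3 SD, cut at about 0.9% in these data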;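 further: 0% = DMSO-only wells and 100% = 3 µM delta7-dafachronic acid wells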
Wnt bcat act: activates Wnt/beta-catenin signaling in a reporter cell assay. 300,000 tested, 1.2% active. activation, % at 9.35 µM. activator, plate reader; in the data active means activation above about 30%, passing the limit was not always enough;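 further: 0% = neutral control wells and 100% = positive control wells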
hcDAF12 agonist: H. contortus DAF-12 activation, primary screen; HEK293 hcDAF-12 lit1-tk-luc reporter, luminescence; 0% DMSO, 100% Δ7-dafachronic acid; AID 652067; activation, % at 6.8 µM; 370,000 tested, 1.4% active;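 active means activation above the mean of all tested compounds plus 3 SD, cut at about 5.5% in these data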;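 further: 100% = response to 3 µM Δ7-dafachronic acid high control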
hgDAF-12 ag: hgDAF-12 agonism, primary luciferase screen | HEK293 GAL4-hgDAF12 UAS-luciferase reporter, agonist luminescence; normalized to butyrate control | activation, % at 6.8 µM | 370,000 tested, 1.8% active | AID 687014;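 active means activation above a cutoff set at the mean of all screened compounds plus 3 SD, cut at about 10% in these data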;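 further: 0% = DMSO wells and 100% = sodium butyrate wells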
esBAF inh: inhibitors of esBAF chromatin remodeling in mouse ES cells | Bmi1-luciferase knock-in reporter, 24 h; 100% = twice the neutral-well signal | reporter increase, % at 12.5 µM | 350,000 tested, 2% active | AID 602393; in the data active means activation above about 40%;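 further: 0% = median of the plate's neutral control wells and 100% = double that signal; a rise in the Bmi1 reporter signal indicates esBAF inhibition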
LXRb hcDAF ctr: LXR-beta agonism as hcDAF-12 counter-screen; activation, % at 6.8 µM; 3,400 tested, under 10 active; HEK293 Gal4-LXR tk-luc reporter, luminescence, 24 h; normalized: DMSO 0%, positive control 100%; shares compounds with hcDAF12 agonist;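 active means mean percent activation of the reporter above a cutoff set as the average over tested compounds plus their standard deviation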
Target sequence (P55055 whole entry, looked up, the tested form may be a part): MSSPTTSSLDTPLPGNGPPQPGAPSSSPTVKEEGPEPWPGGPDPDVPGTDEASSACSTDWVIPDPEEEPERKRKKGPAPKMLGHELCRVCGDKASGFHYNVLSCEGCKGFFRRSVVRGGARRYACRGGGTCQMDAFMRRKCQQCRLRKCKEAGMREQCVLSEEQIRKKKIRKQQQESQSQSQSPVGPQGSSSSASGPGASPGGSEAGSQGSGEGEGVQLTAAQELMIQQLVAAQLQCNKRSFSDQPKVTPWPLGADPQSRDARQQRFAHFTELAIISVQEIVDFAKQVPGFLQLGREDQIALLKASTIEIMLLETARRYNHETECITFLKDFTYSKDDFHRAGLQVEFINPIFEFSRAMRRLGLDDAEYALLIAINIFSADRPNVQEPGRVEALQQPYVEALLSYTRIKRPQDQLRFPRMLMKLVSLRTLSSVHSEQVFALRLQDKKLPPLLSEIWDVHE
hcDAF12 conf: hcDAF-12 agonism, confirmation assay. shares compounds with hcDAF12 agonist. HEK293 hcDAF-12 lit1-tk-luc reporter, luminescence; % of Δ7-dafachronic acid response. activation, % at 6.8 µM. 3,400 tested, 61% active;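 active means mean activation across triplicate tests above the threshold derived from the earlier primary screen, cut at about 5.5% in these data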;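 further: 0% = DMSO only wells and 100% = 3 µM Δ7-dafachronic acid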
hgDAF12 conf: hgDAF-12 agonism, confirmation assay | shares compounds with hgDAF-12 ag | HEK293 GAL4-hgDAF12 luciferase reporter, agonist mode; percent of butyrate response | activation, % at 6.8 µM | 3,300 tested, 80% active | AID 743050;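 active means mean activation over triplicate wells above the hit cutoff derived from the earlier primary screen, cut at about 11% in these data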;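 further: 0% = DMSO low control and 100% = 2 mM sodium butyrate high control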
LXR ag 2: activates human LXR-beta, counter-screen for DAF-12 agonists | shares compounds with hgDAF-12 ag | HEK293 Gal4-LXR luciferase reporter, 24 h | activation, % at 6.8 µM | 3,300 tested, under 10 active | AID 743051;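 active means mean activation of the triplicate above a set limit carried over from the primary screen, none filed active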
* = called active by the depositor; ? = inconclusive; nt = no result shown. The list is not random: actives were taken first. Their share in the collection is about 4.2%.

SMILES | DAX1 inh | ssDAF12 agonist | Wnt bcat act | hcDAF12 agonist | hgDAF-12 ag | esBAF inh | LXRb hcDAF ctr | hcDAF12 conf | hgDAF12 conf | LXR ag 2
O=C(N[C@@H]1CC[C@H](CCNS(=O)(=O)Cc2ccccc2)O[C@H]1CO)c1cnccn1 | nt | nt | nt | nt | nt | 1 | nt | nt | nt | nt
O=C(C[C@H]1CC[C@H]2NC[C@H](O)COC[C@@H]2O1)Nc1nccs1 | nt | nt | nt | nt | nt | -7 | nt | nt | nt | nt
Cn1c(-c2ccccc2)n[nH]c1=S | -1 | -2 | -2 | -1 | 0 | -2 | nt | nt | nt | nt
O=C(N/N=C/c1cn(-c2ccccc2)nc1-c1cc2ccccc2o1)c1ccncc1 | 3 | 2.0* | nt | 6.8* | 19* | nt | 1 | 4 | 15* | 1
Cc1ccccc1NC(=S)c1ccc2ccccc2n1 | 1 | 1.3* | 26 | 14* | 13* | 70* | 0 | 7.9* | 13* | 0
N/C(=N\OC(=O)CCCOc1ccccc1)c1ccncc1 | 0 | -1 | -1 | 0 | -1 | nt | nt | nt | nt | nt
C[C@@H]1CN([C@@H](C)CO)C(=O)c2cc(NC(=O)Nc3ccc4c(c3)OCO4)ccc2O[C@@H](C)CCCCO[C@@H]1CN(C)Cc1ccncc1 | nt | nt | nt | nt | nt | 4 | nt | nt | nt | nt
Cc1ccc(NC(=O)c2ccc(C)cc2)cc1 | 3 | 1 | 26 | 7.8* | 14* | -8 | 1 | 5.7* | 21* | 1
O=C(Nc1ncccc1Cl)c1cc2ccccc2o1 | 2 | 1 | 46* | 7.3* | 16* | ? | 1 | 6.2* | 18* | 1
CN1C(=O)C2C=CC1C1C(=O)N(c3ccccc3)C(=O)C21 (stereo unspecified) | 4.0* | 1 | nt | 9.5* | 17* | 57* | 1 | 6.2* | 0 | 0
Cc1ccc(C(=O)Nc2nc3c(s2)CCCC3)o1 | 3.8* | 0 | 57* | 11* | 13* | -6 | 2 | 7.0* | 16* | 1
Nc1c(C(=O)N2CCOCC2)sc2nc3c(cc12)CCCC3 | 3 | 0 | 1 | 6.9* | 14* | -81 | 1 | 7.1* | 3 | 1
O=C(N/N=C/c1c[nH]c2ccccc12)c1ccc2c(c1)OCCO2 | 1 | 1.7* | 2 | 13* | 18* | 51* | 1 | 7.0* | 23* | 1
Oc1ccc(/C=N/Nc2cccc(Cl)n2)c(O)c1 | 2 | 2.2* | 18 | 10* | 14* | 34 | 1 | 2 | 19* | 1
Cc1ccc(-c2onc3ccc(C(=O)O)cc23)cc1 | 4 | 1.0* | 4 | 9.4* | 19* | 50* | 1 | 8.7* | 23* | 1
C[C@@H]1CN([C@@H](C)CO)C(=O)c2cccc(NC(=O)c3nc4ccccc4s3)c2O[C@@H]1CN(C)Cc1ccncc1 | nt | nt | nt | nt | nt | 5 | nt | nt | nt | nt
Cc1ccc(S(=O)(=O)Nc2ccc3c(c2)CC(=O)N([C@H](C)CO)C[C@H](C)[C@H](CN(C)Cc2ccc(C(=O)O)cc2)O3)cc1 | nt | nt | nt | nt | nt | 1 | nt | nt | nt | nt
Cc1ccc2oc(C(=O)Nc3nonc3C)c(C)c2c1 | 3 | -1 | 12 | 2 | 5 | 36 | nt | nt | nt | nt
Cc1ccnc(Nc2nc3ccccc3o2)n1 | 6.5* | 0 | 4 | 10* | 21* | -60 | 1 | 6.6* | 10 | 1
Cc1ccc(NC(=O)c2ccc(Cl)cc2Cl)cc1O | 3 | 1.9* | 48* | 9.6* | 17* | nt | 1 | 6.2* | 15* | 1
Oc1[nH]c2ccccc2c1C=Nc1ccccc1 | 3 | 1.6* | 45* | 8.3* | 21* | ? | 1 | 8.9* | 24* | 1
C[C@H](CO)N1C[C@H](C)[C@H](CN(C)Cc2ccc3c(c2)OCO3)Oc2ccc(NC(=O)CCN3CCOCC3)cc2C1=O | nt | nt | nt | nt | nt | 4 | nt | nt | nt | nt
Brc1ccc(Nc2nc(-c3cccnc3)cs2)cc1 | 2 | 1 | 0 | 8.0* | 23* | nt | 1 | 11* | 13* | 0
Cc1ccc(NC(=O)c2ccc3ccccc3n2)nc1 | 3.8* | 3.5* | 77* | 16* | 16* | 22 | 2 | 17* | 20* | 1
COc1cc(OC)cc(-c2nc(-c3ccc(Br)cc3)no2)c1 | 0 | -1 | nt | 2 | 0 | 36 | nt | nt | nt | nt
SMILES | DAX1 inh | ssDAF12 agonist | Wnt bcat act | hcDAF12 agonist | hgDAF-12 ag | esBAF inh | LXRb hcDAF ctr | hcDAF12 conf | hgDAF12 conf | LXR ag 2
COc1ccc(-c2csc(Nc3ncccc3C)n2)cc1 | 2 | 1 | nt | 7.5* | 17* | -8 | 1 | 5 | 17* | 1
Nc1c(C(=O)Nc2ccccc2)nnn1-c1ccc2c(c1)OCCO2 | 3 | 1.8* | 11 | 8.8* | 14* | -11 | 1 | 8.1* | 16* | 1
CCS(=O)(=O)N[C@H]1CC[C@@H](CC(=O)NCc2ccc(F)cc2)O[C@@H]1CO | nt | nt | nt | nt | nt | 2 | nt | nt | nt | nt
COc1cccc2nc3cc(C)c(C)cc3nc12 | 2 | 1 | 34* | 7.5* | 18* | -8 | 1 | 12* | 18* | 1
Cc1ccc2nc(-c3ccccn3)oc2c1 | 3 | 2.8* | nt | 12* | 14* | -14 | 1 | 15* | 24* | 1
Cc1ccc(S(=O)(=O)N2CC[C@H]3[C@H](CO)Nc4ccc(C#Cc5ccc(F)cc5)cc4[C@H]32)cc1 | nt | nt | nt | nt | nt | 2 | nt | nt | nt | nt
C[C@@H]1CN([C@@H](C)CO)C(=O)c2cccc(NC(=O)C3CCOCC3)c2O[C@H]1CN(C)CC1CCCCC1 | nt | nt | nt | nt | nt | 2 | nt | nt | nt | nt
COCC(=O)Nc1ccc2c(c1)[C@@H]1C[C@@H](CC(=O)NCc3ccccn3)O[C@H](CO)[C@@H]1O2 | nt | nt | nt | nt | nt | -3 | nt | nt | nt | nt
O=C(/C=C/Nc1ccc(F)c(F)c1)c1cccs1 | 3 | 1 | 25 | 16* | 15* | nt | 2 | 15* | 23* | 1
Cc1ccc(NC(=O)c2ccoc2C)cc1C | 3 | 0 | 31* | 6.9* | 14* | nt | 1 | 5 | 12* | 0
CO[C@@H]1CN(C)C(=O)c2cc(NC(=O)C3CCCC3)ccc2OC[C@@H](C)N(CCC(F)(F)F)C[C@@H]1C | nt | nt | nt | nt | nt | 1 | nt | nt | nt | nt
CN(C)CCCNC(=O)C[C@H]1C=C[C@H](NC(=O)Cc2cccnc2)[C@H](CO)O1 | nt | nt | nt | nt | nt | -3 | nt | nt | nt | nt
Clc1ccccc1-c1ncc(-c2ccccc2)o1 | 2 | 1.4* | 57* | 9.7* | 14* | 14 | 1 | 7.8* | 21* | 1
COc1ccccc1C(=O)Nc1ccc2c(c1)OC[C@@H](C)N(C(C)=O)C[C@@H](C)[C@@H](OC)CN(C)C2=O | nt | nt | nt | nt | nt | -1 | nt | nt | nt | nt

High-throughput results deposited in PubChem BioAssay by several laboratories.
